Growth data for nine molecules are collected here from PubChem BioAssay (NCI).

Holding throughout (assay): NCI-60 one-dose screen, 48 h (100 = growth as untreated, 0 = no growth, -100 = all killed)
In assay [1] the test system is RPMI-8226 leukemia. The conditions noted are these: 10 µM unless noted.
Assay [2] has as its system OVCAR-8 ovarian. Conditions: 10 µM unless noted.
Assay [3] deals with OVCAR-5 ovarian. The conditions noted are these: 10 µM unless noted.
In assay [4] the test system is OVCAR-4 ovarian. Conditions: 10 µM.
Assay [5] concerns SK-OV-3 ovarian. Conditions: 10 µM unless noted.
For assay [6], the system named is IGROV1 ovarian. The conditions noted are these: 10 µM unless noted.
In assay [7] the test system is OVCAR-3 ovarian. The conditions noted are these: 10 µM unless noted.
The subject of assay [8] is NCI/ADR-RES ovarian. Conditions: 10 µM unless noted.
Assay [9] has as its system T-47D breast. Conditions: 10 µM unless noted.
Assay [10] has as its system MDA-MB-435 melanoma. The conditions noted are these: 10 µM unless noted.
Assay [11] relates to SW-620 colon. Conditions: 10 µM unless noted.
Assay [12] relates to MCF7 breast. Conditions: 10 µM unless noted.
Assay [13] concerns HCT-116 colon. The conditions noted are these: 10 µM unless noted.
In assay [14] the test system is HCC-2998 colon. The conditions noted are these: 10 µM unless noted.
Assay [15] has as its system KM12 colon. The conditions noted are these: 10 µM unless noted.
Assay [16] relates to HS 578T breast. Conditions: 10 µM unless noted.
In assay [17] the test system is BT-549 breast. The conditions noted are these: 10 µM unless noted.

SMILES strings stand for the structures. About 83,000 compounds went through this panel and 20% of them were active in at least one assay; those are over-represented in the sample as a whole.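 Assay: single dose, 48 h. Readout: percent growth (0 = no net growth; negative = cell death). Active: <10.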 Activity calls are given as the source filed them.

Regarding `COc1cc(OC)c(/C=C/C(=O)c2c(N)cc(OC)cc2OC)c(OC)c1`, the growth is 13.5% (inactive) in assay [1]; 19.9% (inactive) in [2]; 29.7% (inactive) in [3]; 80.1% (inactive) in assay [4]; 5.56% (active) in [5]; 32.5% (inactive) in assay [6]. For the same molecule, the growth in assay [7] was -45.5% (active); in assay [8], -16.2% (active); in assay [9], 49.9% (inactive); in assay [10], -27.3% (active); in assay [11], 15% (inactive); in assay [12] it was 25% (inactive). In addition, the growth was 14.8% (inactive) in assay [13], 29.4% (inactive) in assay [14] and 11.5% (inactive) in assay [15].
Take `O=C(COc1cccc(/C=C2\Oc3ccccc3C2=O)c1)c1ccc([N+](=O)[O-])cc1`: the growth in assay [1] was 75.5% (inactive); in assay [2], 97.1% (inactive); in [3], 97.1% (inactive); in assay [4] it was 97% (inactive); in [5], 121% (inactive); in assay [7] it was 88.5% (inactive). For the same molecule, the growth in assay [16] is 98.4% (inactive); in [8] it was 79.1% (inactive); in [9], 51.6% (inactive); in assay [17] it was 110% (inactive); in [10], 116% (inactive); in [11], 113% (inactive). The growth in assay [12] was 50.7% (inactive); in [13] it was 92.2% (inactive); in assay [14], 96.8% (inactive); in assay [15] it was 110% (inactive).
For the molecule `CC(=O)OC[C@]12CC[C@@H]([C@@H](C)C(N)=O)[C@@H]1[C@H]1CC[C@@H]3[C@@]4(C)CC[C@H](OC(C)=O)C(C)(C)[C@@H]4CC[C@@]3(C)[C@]1(C)CC2`, the growth in assay [2] is -31.7% [100 µM] (active); in assay [3], -77.4% [100 µM] (active); in assay [5], -11.9% [100 µM] (active); in [7] it was -76.2% [100 µM] (active); in [16] it was -33% [100 µM] (active); in assay [8], -57.3% [100 µM] (active). The growth in assay [9] is -8.82% [100 µM] (active); in [17], -55.1% [100 µM] (active); in [10] it was -63.8% [100 µM] (active); in assay [11] it was -55.1% [100 µM] (active); in assay [12] it was -45.6% [100 µM] (active); in assay [13], -84.2% [100 µM] (active). Also, the growth in [14] is -68.1% [100 µM] (active); in [15], -62.1% [100 µM] (active).
With `COc1ccc2c(c1)c(-c1noc(-c3cn(C)c4ncc(F)cc34)n1)cn2C`, the growth was 92.1% (inactive) in assay [1]; 63.7% (inactive) in assay [2]; 87.6% (inactive) in assay [3]; 18.4% (inactive) in assay [4]; 79.1% (inactive) in assay [5]; 69.6% (inactive) in [6]. For the same molecule, the growth was 42% (inactive) in assay [7]; 91% (inactive) in assay [16]; 68.3% (inactive) in assay [8]; 76.8% (inactive) in assay [9]; 77.1% (inactive) in assay [10]; 82% (inactive) in [11]. In addition, the growth in [12] was 54.6% (inactive); in [14] it was 90% (inactive); in assay [15], 87.8% (inactive).
Turning to `CN(C)c1ccc(N=Nc2ccc3ccccc3c2)cc1`, the growth was 79.7% (inactive) in assay [1]; 98.2% (inactive) in [2]; 104% (inactive) in assay [3]; 76.7% (inactive) in assay [4]; 96% (inactive) in assay [5]; 77.8% (inactive) in assay [6]. Moreover, the growth in [7] is 88.7% (inactive); in assay [8], 98.1% (inactive); in assay [17], 101% (inactive); in assay [10] it was 101% (inactive); in [11], 96.9% (inactive); in [13], 66% (inactive). Further, the growth is 99.8% (inactive) in assay [14] and 92.8% (inactive) in assay [15].
With `CCCCCn1sc(=O)n(Cc2ccc(CNC(=O)OCc3ccc4cccc(O)c4n3)cc2)c1=O`, the growth in assay [1] was -14.6% (active); in assay [2], 8.91% (active); in assay [3] it was -42.3% (active); in assay [4], -50.6% (active); in assay [5], 41.7% (inactive); in assay [6], -85.9% (active). The growth was -84.5% (active) in assay [7]; 10.8% (inactive) in [16]; -11.6% (active) in [8]; -47.3% (active) in [9]; -70.1% (active) in assay [10]; -48.5% (active) in assay [11]. Besides, the growth is 0.802% (active) in assay [12], -76.9% (active) in [13], 5.53% (active) in assay [14] and 11.8% (inactive) in [15].
Consider `COc1c(C(C)=O)c(OCCCCOc2c(C(C)=O)c(OC)c3ccoc3c2OC)c(OC)c2occc12`, for which the growth was 47.3% (inactive) in [1]; 45.3% (inactive) in assay [2]; 120% (inactive) in [3]; 59.2% (inactive) in assay [4]; 105% (inactive) in assay [5]; 61.4% (inactive) in assay [7]. Besides, the growth in [16] was 93.9% (inactive); in [8], 22.9% (inactive); in assay [9] it was 23% (inactive); in assay [10], 57.9% (inactive); in assay [11], 93.4% (inactive); in assay [12] it was 64.4% (inactive). Besides, the growth was 78% (inactive) in assay [13], 76.7% (inactive) in [14] and 50.4% (inactive) in assay [15].
In the case of `O=[N+]([O-])c1cc(CCl)ccc1OCCBr`, the growth in assay [1] was 93.5% (inactive); in assay [2], 101% (inactive); in [3] it was 108% (inactive); in assay [4], 97% (inactive); in [5], 102% (inactive); in assay [6], 107% (inactive). Besides, the growth is 105% (inactive) in assay [7]; 108% (inactive) in assay [16]; 110% (inactive) in assay [8]; 88.3% (inactive) in assay [9]; 104% (inactive) in assay [10]; 93.9% (inactive) in [13]. Further, the figures for the growth in [14] and in assay [15] were 104% (inactive) and 113% (inactive), respectively.
For `C[N+](C)(C)c1ncnc2[n-]cnc12`, the growth in [1] is 126% (inactive); in [2] it was 93.7% (inactive); in assay [3], 76.4% (inactive); in assay [4] it was 105% (inactive); in [5] it was 98.7% (inactive); in assay [7], 92.4% (inactive). In addition, the growth in assay [8] was 41.5% (inactive); in assay [9], 84% (inactive); in assay [10], 104% (inactive); in assay [11] it was 96.1% (inactive); in assay [12] it was 89.8% (inactive); in assay [13] it was 105% (inactive). Moreover, the growth in [15] is 93.6% (inactive).
